The values below come from PubChem BioAssay (EPA / NIEHS).

SMILES strings stand for the structures. “And” between values parts separate entries of the source, which are not always exact repeats. Identical values can stand only once. Records with an inconclusive call do not appear. The source holds several records for some structures; these can differ, active in one and inactive in another. The source made the active and inactive calls. Rule for the calls, unless noted: active = hit-call score of the fitted dose curve at least 0.9, where 1 is the maximum; inactive = score below 0.9.

Assay [1] can be described thus: CCTE_Deisenroth_AIME_384WELL_CTox_Active: Cytotoxicity Assessment (CTOX) in CCTE's 384-well Estrogen Receptor Transactivation Assay with AIME metabolic competence (metabolism positive), Deisenroth Lab (AID 2284037; active = hit-call score of the fitted dose curve at least 0.9, where 1 is the maximum;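 note: chemicals first conditioned 2 h by alginate-bound induced rat liver S9 before cells; activity means signal loss indicating cell death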). In outline:
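Cytotoxicity in VM7Luc4E2 breast cells, 24 hour, measured as protease-substrate fluorescence loss, after 2-hour metabolic conditioning with induced rat hepatic S9 in alginate microspheres. Concentrations 0.002 - 200 uM, 10 points, bidirectional fitting.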

The nature of assay [2]: CCTE_Deisenroth_AIME_384WELL_CTox_Inactive: Cytotoxicity Assessment (CTOX) in CCTE's 384-well Estrogen Receptor Transactivation Assay without AIME metabolic competence (metabolism negative), Deisenroth Lab (AID 2284039; active = hit-call score of the fitted dose curve at least 0.9, where 1 is the maximum;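 note: cell viability via live-cell protease substrate cleaved to fluorescent probe; cells exposed 24 h to medium preincubated 2 h with alginate-water beads without S9; loss of fluorescence signal means loss of viability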). A digest of the protocol:
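Fluorescent protease-substrate viability readout after 24 h exposure of VM7Luc4E2 cells to conditioned medium. Chemicals (0.002–200 uM) first sat 2 h over alginate-water beads, no S9. Data fitted bidirectionally, loss of signal meaning viability loss.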

Assay [3] deals with Estrogen receptor (Homo sapiens) (UniProt P03372). Kind of assay: CCTE_Deisenroth_AIME_384WELL_LUC_Inactive: CCTE's 384-well Estrogen Receptor Transactivation Assay without AIME metabolic competence (ERTA luciferase; metabolism negative), Deisenroth Lab (AID 2284038; active = hit-call score of the fitted dose curve at least 0.9, where 1 is the maximum;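 note: VM7Luc4E2 breast cells given medium preincubated 2 h with S9-free microspheres; hits raise estrogen receptor luciferase signal so potencies reflect agonists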). In outline:
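Chemicals (10-point series, 0.002 - 200 uM) were incubated 2 hours with alginate-water microsphere lids lacking S9, then the conditioned medium was transferred to VM7Luc4E2 breast cells for 24 hour. Luciferase induction was read by bioluminescence, fitted upward relative to 17beta-estradiol.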

Assay [4] has the same target. In words: CCTE_Deisenroth_AIME_384WELL_LUC_Shift: CCTE's 384-well Estrogen Receptor Transactivation Assay with AIME metabolic competence data shift (ERTA luciferase; difference in metabolism positive and negative), Deisenroth Lab (AID 2284041).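 Note: shift is response with S9 minus without S9 so positive means metabolism raised ER signal.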 A digest of the protocol: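 Test chemicals (0.002–200 uM, 10-point) were pre-incubated 2 h with alginate microspheres containing phenobarbital/beta-naphthoflavone-induced male Sprague Dawley rat liver S9 or water, then medium was transferred to VM7Luc4E2 cells for 24 h luciferase readout; shift = S9-positive minus S9-negative normalized response.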

A short description of assay [5]: CCTE_Shafer_MEA_dev_firing_rate_mean: CCTE's Neural Network Formation Assay for Mean Firing Rate, Shafer Lab (AID 2284031).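 For AC50: curve fitted for loss of firing so AC50 reflects decreased mean firing rate.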 In outline: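 Developing rat cortical networks on MEA plates undergo 12-day compound exposure. Firing frequency, averaged across active electrodes, is integrated as area under the curve over four recording days, referenced to DMSO.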
A short description of assay [6]: CCTE_Shafer_MEA_dev_per_burst_spike_percent: CCTE's Neural Network Formation Assay for Percent of Spikes in a Burst, Shafer Lab (AID 2284032).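 For AC50: fitted as a decrease in burst spike percentage below DMSO baseline.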 In outline:
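Rat primary cortical neurons on 16-electrode MEA wells, dosed from plating day 0 for 12 days with renewal on DIV 5 and 9; spikes-in-bursts percentage averaged over bursting electrodes, collapsed as AUC across days 5, 7, 9, 12; loss direction versus DMSO.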

Assay [7] is described as follows: CCTE_Shafer_MEA_dev_active_electrodes_number: CCTE's Neural Network Formation Assay for Number of Active Electrodes, Shafer Lab (AID 2284040; active = hit-call score of the fitted dose curve at least 0.9, where 1 is the maximum;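 for AC50: potency for loss of active electrodes versus DMSO so lower counts are hits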). A digest of the protocol:
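Rat cortical primary cultures, 1.5 x 10^5 cells/well, PEI-coated MEA, laminin drop. Continuous exposure DIV 0–12; full media/compound change DIV 5, 9. Readout: electrodes with mean firing ≥5 spikes/min; AUC across days; loss vs DMSO.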

Assay [8] in a line: CCTE_Shafer_MEA_dev_burst_rate: CCTE's Neural Network Formation Assay for Burst Rate, Shafer Lab (AID 2284042).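 For AC50: potency for loss of burst rate below DMSO control.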 A digest of the protocol:
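Exposure ran continuously over 12 days of network development in rat cortical cultures, with compound refreshed during full media changes on DIV 5 and 9. Single-electrode bursts per recording time, well-mean over active electrodes, trapezoidal AUC across days 5–12, fitted downward relative to DMSO.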

The nature of assay [9]: CCTE_Shafer_MEA_dev_bursting_electrodes_number: CCTE's Neural Network Formation Assay for Number of Bursting Electrodes, Shafer Lab (AID 2284043; active = hit-call score of the fitted dose curve at least 0.9, where 1 is the maximum;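 for AC50: potency is for loss of bursting electrodes relative to DMSO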). In outline:
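Read-out is the per-well number of electrodes bursting at least once every 2 minutes, recorded on days 5, 7, 9 and 12 and collapsed by trapezoidal area under the curve. Cultures were primary rat cortical neurons on MEA plates, treated continuously from plating.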

Assay [10] in a line: CCTE_Shafer_MEA_dev_per_burst_interspike_interval: CCTE's Neural Network Formation Assay for Burst Interspike Interval, Shafer Lab (AID 2284044).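 For AC50: potency for a decrease of within-burst interspike interval below DMSO level.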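 Note: mean spike spacing inside bursts as AUC over recordings on days 5 7 9 12.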 A digest of the protocol: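 Neurons from rat cortex plated onto PEI-coated MEA wells with laminin […] at 1.5 x 10^5 cells/well, then treated from day 0. Media and compound fully replaced on DIV 5 and 9. Extracellular spontaneous firing recorded four times; interspike interval per burst summarised as AUC.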

A short description of assay [11]: CCTE_Shafer_MEA_dev_burst_duration_mean: CCTE's Neural Network Formation Assay for Mean Burst Duration, Shafer Lab (AID 2284045).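 For AC50: curve fitted for loss meaning shorter burst duration than DMSO.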 In outline:
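Read-out: average first-to-last-spike interval within single-electrode bursts, averaged over bursting electrodes per well, then summarised as area under the curve across days 5, 7, 9 and 12. Developing rat cortical networks were exposed from day 0.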

Assay [12] is described as follows: CCTE_Shafer_MEA_dev_interburst_interval_mean: CCTE's Neural Network Formation Assay for Mean Interburst Interval, Shafer Lab (AID 2284046).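 Note: well-mean interburst interval of bursting electrodes as AUC over four recording days; curve fitted for decrease in interburst interval relative to DMSO.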 In outline:
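Primary rat cortical neurons on PEI-coated 48-well MEA plates (laminin added with cells at plating) (16 electrodes/well), exposed from plating day 0 with renewal at DIV 5 and 9. Mean inter-burst interval averaged over bursting electrodes, AUC across days 5, 7, 9, 12; DMSO baseline.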

Assay [13] is described as follows: CCTE_Shafer_MEA_dev_inter_network_spike_interval_mean: CCTE's Neural Network Formation Assay for Mean Inter-network Spike Interval, Shafer Lab (AID 2284047).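 For AC50: potency for a decrease in mean inter-network spike interval below DMSO.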 In outline:
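Mean time between consecutive network-spike peaks, recorded extracellularly (adaptive spike detection) on DIV 5, 7, 9 and 12, summarized as trapezoidal AUC. Rat cortical cultures on MEAs dosed continuously days 0–12, re-dosed at feeds; loss-of-signal fit relative to DMSO.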

Assay [14] is described as follows: CCTE_Shafer_MEA_dev_network_spike_number: CCTE's Neural Network Formation Assay for Number of Network Spikes, Shafer Lab (AID 2284048).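 For AC50: fit as a loss of signal meaning fewer network spikes than DMSO.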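 Note: synchronized bursts across electrodes counted on days 5 7 9 12 and integrated as AUC.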 A digest of the protocol:
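Developing networks of primary rat cortical neurons are treated over 12 days starting at plating, with media and compound fully replaced on DIV 5 and 9. Network spike counts from four recording days are integrated as trapezoidal AUC.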

Assay [15] is described as follows: CCTE_Shafer_MEA_dev_network_spike_peak: CCTE's Neural Network Formation Assay for Mean Number of Electrodes in Network Spike, Shafer Lab (AID 2284049).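 For AC50: fitted for loss of signal meaning fewer electrodes in network spikes than DMSO.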 In outline:
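Rat cortical primary culture, 1.5 x 10^5 cells/well, 48-well MEA (16 electrodes/well). Dosing day 0 through DIV 12, full media/compound exchange DIV 5, 9. AxIS adaptive spike detection; AUC over days 5/7/9/12; loss-of-signal vs DMSO.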

Assay [16] is described as follows: CCTE_Shafer_MEA_dev_spike_duration_mean: CCTE's Neural Network Formation Assay for Mean Spike Duration, Shafer Lab (AID 2284051).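 For AC50: potency for a decrease in mean network spike duration versus DMSO.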 In outline: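 Spontaneous activity was recorded on days 5, 7, 9 and 12 from rat cortical cultures grown on microelectrode arrays and dosed continuously from day 0, with media and compound renewed after the DIV 5 and 9 recordings. Network-spike duration was collapsed by area under the curve.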

A short description of assay [17]: CCTE_Shafer_MEA_dev_network_spike_duration_std: CCTE's Neural Network Formation Assay for Standard Deviation of Network Spike Duration, Shafer Lab (AID 2284052).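 Note: hits are decreases in network spike duration SD versus DMSO vehicle.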 In outline:
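Network spike duration variability was collapsed across recordings on days 5, 7, 9 and 12 by trapezoidal area-under-curve and fitted downward against DMSO. Cultures were rat cortical neurons on PEI-coated MEA plates, dosed continuously from plating, refed with compound DIV 5/9.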

Assay [18] is described as follows: CCTE_Shafer_MEA_dev_per_network_spike_spike_number_mean: CCTE's Neural Network Formation Assay for Mean Number of Spikes in a Network Spike, Shafer Lab (AID 2284053).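 For AC50: fitted as decrease in spikes per network spike relative to DMSO.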 In outline:
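Mean spike count within each network spike, taken in a 0.05 s window at its peak, was recorded on days 5, 7, 9 and 12 and integrated as trapezoidal area under the curve. Rat cortical cultures on MEA plates received continuous compound from day 0, refreshed at medium changes on DIV 5 and 9.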

The nature of assay [19]: CCTE_Shafer_MEA_dev_per_network_spike_spike_percent: CCTE's Neural Network Formation Assay for Percent of Spikes in a Network Spike, Shafer Lab (AID 2284054). In outline:
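Rat primary cortical cultures, 1.5 x 10^5 cells/well on MEA. Continuous compound exposure d0–12, medium/compound renewed DIV 5, 9. Network-spike spike % (0.05 s peak window), AUC over 4 recordings, DMSO baseline.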

Estrogen receptor (Homo sapiens), sequence (P03372 whole entry, looked up): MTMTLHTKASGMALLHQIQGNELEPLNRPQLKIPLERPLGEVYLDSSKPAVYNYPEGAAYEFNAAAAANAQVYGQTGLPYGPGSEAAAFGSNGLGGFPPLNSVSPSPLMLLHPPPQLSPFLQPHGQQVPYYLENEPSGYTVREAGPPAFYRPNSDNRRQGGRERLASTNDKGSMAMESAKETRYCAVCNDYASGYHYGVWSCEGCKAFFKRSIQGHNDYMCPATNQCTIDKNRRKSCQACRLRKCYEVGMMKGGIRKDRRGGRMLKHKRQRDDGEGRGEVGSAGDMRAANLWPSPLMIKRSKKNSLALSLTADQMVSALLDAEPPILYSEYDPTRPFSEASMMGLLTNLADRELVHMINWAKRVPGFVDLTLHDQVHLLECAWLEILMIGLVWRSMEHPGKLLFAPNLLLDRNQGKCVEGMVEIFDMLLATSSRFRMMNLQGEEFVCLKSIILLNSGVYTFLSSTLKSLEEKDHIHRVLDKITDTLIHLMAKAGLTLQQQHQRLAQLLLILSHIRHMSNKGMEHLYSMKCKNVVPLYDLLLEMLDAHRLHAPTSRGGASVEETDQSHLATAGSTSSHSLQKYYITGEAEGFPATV

For the compound `CC(C)CC(C)CC(O)CC(C)C` (stereo not drawn), the result in assay [1] and in [2] was inactive.

As usually defined, the AC50 is the concentration giving half of the maximal activity seen. Regarding `O=[N+]([O-])c1ccc(O)cc1C(F)(F)F`, the results for the half-maximal activity concentration (AC50) in assay [1] and in assay [2] were 62.2 µM (active) and 34.9 µM (active), respectively.

Regarding `CCCCCCCCCCCC(=O)OCC(O)CO` (stereo not drawn), the concentration at half-maximal activity (AC50) in assay [1] was 0.0666 µM (active). The result in assay [3], in assay [2] and in [4] was inactive.

`CCCCC(CC)COC(C)=O` (stereo not drawn): the result in assay [1] was inactive.

`Nc1ccc2cc(S(=O)(=O)O)cc(O)c2c1N=Nc1ccccc1C(F)(F)F`: the figures for the AC50 in assay [1] and in [2] were 46.4 µM (active) and 38.2 µM (active), respectively.

On to `CCNCCO`, for which, in assay [1], the compound was classed as inactive.

With `Oc1c(Cl)cc(Cl)c(Cl)c1Cc1c(O)c(Cl)cc(Cl)c1Cl`, the AC50 in assay [5] is 894 nM (active) and 1.28 µM (active); in assay [6], 1.16 µM (active) and 954 nM (active); in assay [7], 1.02 µM (active) and 1.07 µM (active); in assay [8], 976 nM (active) and 688 nM (active); in [9], 919 nM (active) and 769 nM (active); in assay [10] it was 2.04 µM (active) and 2.61 µM (active). The half-maximal activity concentration (AC50) in [11] is 1.19 µM (active) and 2.59 µM (active); in assay [12] it was 2.62 µM (active) and 2.86 µM (active); in assay [13], 0.0601 µM (active); in [14], 830 nM (active) and 526 nM (active); in [15], 1.19 µM (active) and 1.83 µM (active); in assay [16], 1.66 µM (active) and 1.35 µM (active). Also, the half-maximal activity concentration (AC50) in assay [17] is 972 nM (active) and 727 nM (active); in assay [18], 809 nM (active) and 929 nM (active); in assay [19], 1.03 µM (active) and 842 nM (active). In assay [13], the result was inactive.

Turning to `Nc1ccc(N)c2c1C(=O)c1ccccc1C2=O`, the figures for the concentration at half-maximal activity (AC50) in assay [1] and in assay [2] were 52 µM (active) and 28.9 µM (active), respectively.

For `O=C1NC2NC(=O)NC2N1` (stereo not drawn), the compound was classed as inactive in assay [1].

Consider `CS(C)=O`, for which the result in assay [1] was inactive.

Turning to `Clc1ccc(C(c2ccccc2Cl)C(Cl)Cl)cc1` (stereo not drawn), the AC50 in assay [1] was 100 µM (active); in [2] it was 152 µM (active).

As to `CS(=O)(=O)OCCCCOS(C)(=O)=O`, the call in [5], in assay [6], in assay [3], in assay [7], in assay [4] and in assay [8] was inactive. Further, the call in [9], in assay [10], in assay [11], in assay [12], in [13] and in assay [14] was inactive. For the same compound, the compound was called inactive in [15], in assay [16], in [17], in assay [18] and in assay [19].

For the compound `CCC(=O)O[C@@H]1C[C@H]2CC[C@]1(C)C2(C)C`, the compound was classed as inactive in assay [1].

In the case of `O=P(O)(O)O`, the result in assay [1] and in assay [2] was inactive.

Take `FC(F)(F)COCC(F)(F)F`: the outcome in assay [5], in assay [6], in assay [7], in [8], in assay [10] and in [11] was inactive. Also, the call in assay [12], in [13], in assay [14], in assay [15], in assay [16] and in assay [17] was inactive. Besides, the outcome in assay [18] and in assay [19] was inactive.
